# Assay results: PubChem BioAssay
# Active and inactive are the calls of the source.
# How the values were obtained:
# [1] = tested on: Plasmodium falciparum Sir2 (PF13_0152, Sir2A); assay: Plasmodium falciparum Sir2A binding compounds – biochemical, small-molecule microarray, 635 nm fluorescence, primary screen (AID 1098); settings: fluorescence 635 nm, higher = more signal;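 also: score merges spot fluorescence intensity with its signal-to-noise ratio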
# [2] = probe aDKK1 binding to arrayed compounds – biochemical, biotinylated probe, 635/667 nm fluorescence, primary screen (AID 1099); settings: small-molecule microarray, higher = more signal;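 also: score merges 667nm spot fluorescence with signal to noise across triplicate slides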
# [3] = probe aCHRDL2 binding to arrayed compounds – biochemical, biotinylated probe, 635/667 nm fluorescence, primary screen (AID 1100); settings: small-molecule microarray, higher = more signal
# [4] = change in splice reporter luminescence, either direction, cell-based, HEK293, spliceosome inhibition project, primary screen (AID 1101); settings: HEK293 splicing luciferase reporter, 24 h, higher = more signal, called active from +8 up or from −8 down;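 also: HEK293 cells carrying a splicing-competent luciferase reporter gene; test concentration not given here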
# [5] = molecular target: Fibroblast growth factor 10 (Homo sapiens) (UniProt O15520); assay: compounds binding fibroblast growth factor 10 – biochemical, small-molecule microarray, 635 nm fluorescence, primary screen (AID 1102); settings: FGF10 binding, fluorescence 635 nm, higher = more signal
# [6] = tested on: glycogen synthase kinase-3 (GSK3A per assay name; protocol says GSK3B); assay: compounds binding glycogen synthase kinase-3 – biochemical, small-molecule microarray, 635 nm fluorescence, GSK3A, primary screen (AID 1103); settings: fluorescence 635 nm, higher = more signal; also: the record names both GSK3A and GSK3B
# [7] = molecular target: Epidermal growth factor receptor (Homo sapiens) (UniProt P00533); assay: compounds binding epidermal growth factor receptor – biochemical, small-molecule microarray, 635 nm fluorescence, primary screen (AID 1104); settings: EGFR binding, higher = more signal;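 also: score merges 667 nm emission intensity with spot signal to noise over triplicate slides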
# [8] = molecular target: Follistatin-related protein 3 (Homo sapiens) (UniProt O95633); assay: compounds binding follistatin-related protein 3 – biochemical, small-molecule microarray, 635 nm fluorescence, primary screen (AID 1105); settings: FSTL3 binding, higher = more signal;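 also: score merges emission near 667 nm and signal to noise per printed spot across three slides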
# [9] = molecular target: Dickkopf-related protein 1 (Homo sapiens) (UniProt O94907); assay: small molecules binding DKK1 protein – biochemical, small-molecule microarray, 635 nm fluorescence scan, primary screen (AID 1106); settings: higher = more signal;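 also: score merges emission near 667 nm with signal to noise over three replicate slides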
# [10] = tested on: Inhibin beta A chain (activin A); assay: small molecules binding activin A – biochemical, small-molecule microarray, 635 nm fluorescence scan, primary screen (AID 1107); settings: INHBA, higher = more signal;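 also: mouse activin A protein probed at 4.33 µg/mL on printed slides; score merges bound-protein fluorescence near 667 nm with spot signal-to-noise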
# [11] = tested on: Human papillomavirus type 1a protein E7 (residues 44-93); assay: small molecules binding HPV E7 44-93 – biochemical, small-molecule microarray, residues 44-93, 635 nm fluorescence, primary screen (AID 1108); settings: fluorescence 635 nm, higher = more signal;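 also: E7 fragment applied at 1 µg/mL in TBST for 1 h at 4 C; score combines spot fluorescence with its signal to noise ratio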
# [12] = hepatitis C replication reporter changes, two-sided – Huh7 cells, luciferase reporter, HCV replication inhibitor project, primary screen (AID 1109); settings: Huh7 HCV replicon luciferase reporter, 48 h; higher = more signal;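 also: huh7 hepatoma cells harbouring a luciferase neomycin HCV replicon reporter; luciferase luminescence as measure of HCV replicon replication; test concentration not given here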
# [13] = molecular target: Left-right determination factor 2 (Homo sapiens) (UniProt O00292); assay: small molecules binding LEFTY2 protein – biochemical, small-molecule microarray, 635 nm fluorescence scan, primary screen (AID 1110); settings: higher = more signal
# [14] = molecular target: Calmodulin-1 (Homo sapiens) (UniProt P0DP23); assay: small molecules binding calmodulin-1 with EGTA – biochemical, small-molecule microarray, Cy5-labelled CALM1, profiling panel (AID 1111); settings: Cy5-CALM1 binding fluorescence, higher = more signal;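 also: labelled calmodulin applied in Tris saline Tween buffer holding calcium plus EGTA and DTT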
# [15] = molecular target: Calmodulin-1 (Homo sapiens) (UniProt P0DP23); assay: small molecules binding Ca-loaded calmodulin-1 – biochemical, small-molecule microarray, Cy5-labelled CALM1, plus calcium, artefact control for SMM control-protein annotation, profiling panel (AID 1112); settings: Cy5-CALM1 binding fluorescence, higher = more signal;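 also: score merges spot fluorescence with signal to noise from triplicate slides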
# [16] = probe aWnt5a binding to arrayed compounds – biochemical, biotinylated probe, 635/667 nm fluorescence, primary screen (AID 1113); settings: small-molecule microarray, higher = more signal;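 also: score merges 667 nm fluorescence intensity with signal-to-noise per printed feature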
# [17] = probe aShh binding to arrayed compounds – biochemical, biotinylated probe, 635/667 nm fluorescence, primary screen (AID 1114); settings: small-molecule microarray, higher = more signal;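 also: probe is biotin-labelled aShh protein from a stem cell growth factor screen; measures binding of labelled protein to compounds printed on the slide; score merges feature fluorescence at 667 nm with signal-to-noise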
# [18] = probe aNog binding to arrayed compounds – biochemical, biotinylated probe, 635/667 nm fluorescence, primary screen (AID 1115); settings: small-molecule microarray, higher = more signal;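 also: probe is biotinylated aNog protein used at 0.15 µg/mL for 1 h at 4 C; z-score combines 667 nm fluorescence of each spot with its signal to noise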
# [19] = molecular target: Torsin-1A-interacting protein 1 (Homo sapiens) (UniProt Q5JTV8); assay: compound microarray binding of lysate hLAP1 – cell lysate, small-molecule microarray, COS7 lysate, 635/667 nm fluorescence, primary screen (AID 1116); settings: 635 nm fluorescence, higher = more signal
# [20] = molecular target: Alpha-bungarotoxin (Bungarus multicinctus) (UniProt P60615); assay: compounds binding labelled alpha-BTX control protein – biochemical, small-molecule microarray, Alexa647 label, 635/667 nm fluorescence, artefact control for SMM control protein annotation, profiling panel (AID 1117); settings: alpha-BTX-A647 binding fluorescence, higher = more signal
# Sequence of Alpha-bungarotoxin (Bungarus multicinctus) (P60615 whole entry, looked up): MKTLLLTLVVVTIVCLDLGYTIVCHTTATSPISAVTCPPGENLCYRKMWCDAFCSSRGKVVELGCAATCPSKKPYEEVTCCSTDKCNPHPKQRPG
# Sequence of Dickkopf-related protein 1 (Homo sapiens) (O94907 whole entry, looked up): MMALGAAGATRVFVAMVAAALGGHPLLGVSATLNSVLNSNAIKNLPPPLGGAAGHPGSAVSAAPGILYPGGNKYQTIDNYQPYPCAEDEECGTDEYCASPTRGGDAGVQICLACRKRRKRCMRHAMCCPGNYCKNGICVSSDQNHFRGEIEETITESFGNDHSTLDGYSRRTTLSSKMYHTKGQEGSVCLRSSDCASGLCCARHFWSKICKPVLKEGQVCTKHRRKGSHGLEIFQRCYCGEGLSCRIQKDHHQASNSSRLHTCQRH
# Sequence of Follistatin-related protein 3 (Homo sapiens) (O95633 whole entry, looked up): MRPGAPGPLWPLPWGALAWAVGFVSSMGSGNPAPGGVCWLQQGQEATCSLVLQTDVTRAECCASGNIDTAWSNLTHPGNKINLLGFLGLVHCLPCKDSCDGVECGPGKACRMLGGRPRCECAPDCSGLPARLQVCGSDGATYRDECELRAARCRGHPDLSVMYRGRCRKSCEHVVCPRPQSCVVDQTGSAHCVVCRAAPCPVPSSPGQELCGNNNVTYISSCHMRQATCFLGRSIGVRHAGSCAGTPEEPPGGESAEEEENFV
# Sequence of Left-right determination factor 2 (Homo sapiens) (O00292 whole entry, looked up): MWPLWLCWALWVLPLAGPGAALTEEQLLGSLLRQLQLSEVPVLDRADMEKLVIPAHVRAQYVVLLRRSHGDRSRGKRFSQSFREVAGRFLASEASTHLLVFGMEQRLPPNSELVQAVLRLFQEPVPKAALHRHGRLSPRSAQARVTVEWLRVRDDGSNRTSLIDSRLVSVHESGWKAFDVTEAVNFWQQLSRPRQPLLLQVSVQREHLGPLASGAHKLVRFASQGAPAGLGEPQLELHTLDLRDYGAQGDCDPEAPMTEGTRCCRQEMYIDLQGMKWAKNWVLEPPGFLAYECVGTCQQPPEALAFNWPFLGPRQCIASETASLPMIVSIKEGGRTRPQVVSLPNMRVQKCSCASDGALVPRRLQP
# Sequence of Epidermal growth factor receptor (Homo sapiens) (P00533 whole entry, looked up): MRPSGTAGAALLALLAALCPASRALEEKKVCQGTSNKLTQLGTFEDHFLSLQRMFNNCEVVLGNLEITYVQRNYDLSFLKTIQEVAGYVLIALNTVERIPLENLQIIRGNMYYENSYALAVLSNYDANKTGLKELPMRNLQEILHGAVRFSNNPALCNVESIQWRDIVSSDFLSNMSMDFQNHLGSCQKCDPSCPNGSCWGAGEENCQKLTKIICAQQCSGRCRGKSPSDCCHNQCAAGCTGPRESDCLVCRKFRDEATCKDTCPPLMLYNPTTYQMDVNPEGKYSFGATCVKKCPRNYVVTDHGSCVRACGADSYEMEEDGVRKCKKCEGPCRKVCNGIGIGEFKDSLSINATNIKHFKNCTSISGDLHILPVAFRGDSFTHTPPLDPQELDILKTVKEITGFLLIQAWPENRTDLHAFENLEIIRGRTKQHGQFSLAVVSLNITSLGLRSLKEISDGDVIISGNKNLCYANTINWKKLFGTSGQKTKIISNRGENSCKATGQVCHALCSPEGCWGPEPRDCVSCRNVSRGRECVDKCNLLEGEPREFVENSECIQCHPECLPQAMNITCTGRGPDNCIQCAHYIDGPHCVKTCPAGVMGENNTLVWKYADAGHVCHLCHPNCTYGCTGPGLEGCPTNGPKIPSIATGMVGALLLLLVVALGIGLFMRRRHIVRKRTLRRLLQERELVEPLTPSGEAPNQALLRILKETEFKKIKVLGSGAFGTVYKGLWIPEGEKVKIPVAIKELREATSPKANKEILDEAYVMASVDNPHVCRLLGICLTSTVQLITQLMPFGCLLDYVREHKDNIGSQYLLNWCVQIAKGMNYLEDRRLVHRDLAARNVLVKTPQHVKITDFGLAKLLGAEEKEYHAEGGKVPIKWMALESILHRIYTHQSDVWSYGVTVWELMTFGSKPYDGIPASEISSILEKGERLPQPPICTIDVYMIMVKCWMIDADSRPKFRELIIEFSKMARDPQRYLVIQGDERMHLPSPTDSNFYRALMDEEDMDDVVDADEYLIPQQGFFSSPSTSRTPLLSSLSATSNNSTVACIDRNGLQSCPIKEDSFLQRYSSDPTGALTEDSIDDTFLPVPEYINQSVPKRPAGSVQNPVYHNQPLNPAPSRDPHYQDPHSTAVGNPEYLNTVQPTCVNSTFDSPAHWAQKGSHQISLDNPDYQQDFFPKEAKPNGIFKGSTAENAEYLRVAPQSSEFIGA
# Sequence of Fibroblast growth factor 10 (Homo sapiens) (O15520 whole entry, looked up): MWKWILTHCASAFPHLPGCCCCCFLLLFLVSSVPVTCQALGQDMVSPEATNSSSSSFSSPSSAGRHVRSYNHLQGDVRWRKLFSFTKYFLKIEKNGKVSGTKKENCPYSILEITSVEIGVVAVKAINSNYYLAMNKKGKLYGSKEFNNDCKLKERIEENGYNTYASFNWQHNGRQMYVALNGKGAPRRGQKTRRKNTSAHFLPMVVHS
# Sequence of Torsin-1A-interacting protein 1 (Homo sapiens) (Q5JTV8 whole entry, looked up): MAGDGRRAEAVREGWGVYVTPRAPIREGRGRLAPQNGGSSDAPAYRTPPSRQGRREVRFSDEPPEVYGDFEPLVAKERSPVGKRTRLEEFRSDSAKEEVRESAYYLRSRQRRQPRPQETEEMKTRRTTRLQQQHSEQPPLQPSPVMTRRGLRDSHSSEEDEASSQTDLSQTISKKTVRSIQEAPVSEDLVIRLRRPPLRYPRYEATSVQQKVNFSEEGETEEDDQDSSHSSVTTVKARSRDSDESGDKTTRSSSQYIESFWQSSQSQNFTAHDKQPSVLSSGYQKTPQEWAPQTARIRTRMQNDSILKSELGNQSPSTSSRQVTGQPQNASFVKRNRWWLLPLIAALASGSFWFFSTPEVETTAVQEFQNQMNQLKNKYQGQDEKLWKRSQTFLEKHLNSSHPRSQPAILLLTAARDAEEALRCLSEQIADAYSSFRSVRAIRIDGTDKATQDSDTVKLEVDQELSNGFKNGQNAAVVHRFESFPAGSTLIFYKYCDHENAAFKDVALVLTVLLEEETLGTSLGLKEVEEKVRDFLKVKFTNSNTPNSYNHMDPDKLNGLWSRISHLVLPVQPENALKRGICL
SMILES,composite z-score [1],composite z-score [2],composite z-score [3],z-score [4],composite z-score [5],composite z-score [6],composite z-score [7],composite z-score [8],composite z-score [9],composite z-score [10],composite z-score [11],z-score [12],composite z-score [13],composite z-score [14],composite z-score [15],composite z-score [16],composite z-score [17],composite z-score [18],composite z-score [19],composite z-score [20]
O=C(NCC(O)CO)[C@]1(Cc2ccccc2)N=C(c2ccc(OCCCO)cc2)O[C@@H]1c1ccccc1 (stereo not given in full),1.51,1,0.955,-1.47 (inactive),-0.23,-0.0255,-1.25,-0.376,-0.197,0.148,0.679,-0.378,-1.48,2.61,1.31,0.225,-0.0642,1.68,2.64,2.27
COCCCNC(=O)[C@@]1(Sc2ccc(C)cc2)CC(=O)N(Cc2cc(C(F)(F)F)cc(C(F)(F)F)c2)[C@@H]1c1ccc(CO)cc1I,1.84,0.46,1.19,-1.26 (inactive),-0.511,-1.14,-1.34,-1.58,-1.79,0.142,-0.975,-1.22,-1.28,-0.0999,1.14,-0.147,0.267,0.942,0.339,-0.489
CN(C)CCCC[C@@H]1NC(=O)[C@@H]2C[C@H](C(=O)O)[C@H](c3ccc(O)cc3)N2C1=O,0.902,-0.005,-0.222,-2.22 (inactive),0.857,1.21,0.737,0.928,1.68,0.293,0.668,0.883,1.15,-0.0922,-0.0146,0.0078,-0.138,0.69,0.485,1.2
C=CC[C@]1(C(=O)O)N=C(c2ccc(OCCCO)cc2)O[C@H]1c1ccccc1,1.43,0.518,0.838,-0.893 (inactive),-0.0023,-0.517,-1.13,-1.02,-0.968,0.654,-0.726,-0.138,-0.764,1.21,0.994,-0.124,0.216,0.448,0.498,0.378
CO[C@H]1COC(=O)[C@H](C)NC(=O)CC=C[C@@H](C)[C@H](NS(=O)(=O)c2ccc(C)cc2)COC(=O)[C@@H](OCc2ccccc2)C=C[C@@H]1C,-0.189,-0.667,-0.97,-0.138 (inactive),0.0808,0.258,0.286,0.512,1.37,0.51,-0.117,-0.179,0.449,-0.967,-1.02,-0.248,-0.167,-0.173,-0.141,-0.606
Cc1ccc(S(=O)(=O)N2[C@@H](c3ccccc3)C(C(=O)O)=CC[C@H]2c2ccccc2)cc1,0.0714,0.153,0.431,-0.258 (inactive),0.476,-0.0481,0.197,0.169,-0.454,0.512,0.433,0.498,-0.363,0.526,0.355,0.0317,-0.0709,0.109,-0.701,0.317
